# From the supplement of paper PMC12282887
# ± gives the standard deviation of the averaged measurements.
# What was measured:
# Test in all cases: promoter activity interaction Z-score (Lux/OD deviation from empty-vector control); higher = stronger promoter induction by the compound
# [1] = tested on: E. coli BW25113 acrABp lux reporter
# Procedure, shortened: (§1)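 E. coli BW25113 (wild type or marA, soxS or rob deletion) carrying low-copy luxCDABE promoter reporters grew in 40 µl LB Lennox in 384-well plates at 37°C. Each compound was tested at four 1:2 dilutions in biological duplicates. OD600 and luminescence were read every 30 min for 12 h. Areas were taken over 0–8 h (wild type) or 1–9 h (mutants), and wells below 10% of median growth area were removed. The score is the Z-transformed residual of growth-normalised luminescence fitted against the empty-vector control.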
# [2] = tested on: E. coli BW25113 marRABp lux reporter
# Procedure, shortened: as §1
# [3] = tested on: E. coli BW25113 micFp lux reporter
# Procedure, shortened: as §1
# [4] = tested on: E. coli BW25113 ompFp lux reporter
# Procedure, shortened: as §1
# [5] = tested on: E. coli BW25113 robp lux reporter
# Procedure, shortened: as §1
# [6] = tested on: E. coli BW25113 soxSp lux reporter
# Procedure, shortened: as §1
# [7] = tested on: E. coli BW25113 tolCp lux reporter
# Procedure, shortened: as §1
# [8] = 0.47 µg/ml, genetic background: wild type
# [9] = 0.47 µg/ml, genetic background: ΔmarA
# [10] = 0.47 µg/ml, genetic background: Δrob
# [11] = 0.47 µg/ml, genetic background: ΔsoxS
# [12] = 0.93 µg/ml, genetic background: wild type
# [13] = 0.93 µg/ml, genetic background: ΔmarA
# [14] = 0.93 µg/ml, genetic background: Δrob
# [15] = 0.93 µg/ml, genetic background: ΔsoxS
# [16] = 1.9 µg/ml, genetic background: wild type
# [17] = 1.9 µg/ml, genetic background: ΔmarA
# [18] = 1.9 µg/ml, genetic background: Δrob
# [19] = 1.9 µg/ml, genetic background: ΔsoxS
# [20] = 3.7 µg/ml, genetic background: wild type
# [21] = 3.7 µg/ml, genetic background: ΔmarA
# [22] = 3.7 µg/ml, genetic background: Δrob
# [23] = 3.7 µg/ml, genetic background: ΔsoxS
compound,measurement,setting,value
CC1(C)S[C@@H]2[C@H](NC(=O)Cc3ccccc3)C(=O)N2[C@H]1C(=O)O [Penicillin G],promoter activity interaction Z-score,[1]; [8],-0.119 ± 0.09
same,promoter activity interaction Z-score,[1]; [9],-0.131 ± 0.52
same,promoter activity interaction Z-score,[1]; [10],0.0104 ± 0.26
same,promoter activity interaction Z-score,[1]; [11],0.211 ± 0.039
same,promoter activity interaction Z-score,[1]; [12],-0.14 ± 0.13
same,promoter activity interaction Z-score,[1]; [13],0.592 ± 0.63
same,promoter activity interaction Z-score,[1]; [14],0.28 ± 0.04
same,promoter activity interaction Z-score,[1]; [15],0.575 ± 0.16
same,promoter activity interaction Z-score,[1]; [16],-0.0936 ± 0.033
same,promoter activity interaction Z-score,[1]; [17],0.128 ± 0.61
same,promoter activity interaction Z-score,[1]; [18],-0.00373 ± 0.015
same,promoter activity interaction Z-score,[1]; [19],0.229 ± 0.28
same,promoter activity interaction Z-score,[1]; [20],0.0671 ± 0.041
same,promoter activity interaction Z-score,[1]; [21],0.328 ± 0.92
same,promoter activity interaction Z-score,[1]; [22],0.156 ± 0.023
same,promoter activity interaction Z-score,[1]; [23],0.14 ± 0.13
same,promoter activity interaction Z-score,[2]; [8],-0.0595 ± 0.01
same,promoter activity interaction Z-score,[2]; [9],-0.219 ± 0.31
same,promoter activity interaction Z-score,[2]; [10],-0.0723 ± 0.22
same,promoter activity interaction Z-score,[2]; [11],0.0424 ± 0.095
same,promoter activity interaction Z-score,[2]; [12],0.124 ± 0.25
same,promoter activity interaction Z-score,[2]; [13],-0.178 ± 0.24
same,promoter activity interaction Z-score,[2]; [14],-0.0814 ± 0.19
same,promoter activity interaction Z-score,[2]; [15],0.103 ± 0.11
same,promoter activity interaction Z-score,[2]; [16],-0.36 ± 0.024
same,promoter activity interaction Z-score,[2]; [17],-0.244 ± 0.026
same,promoter activity interaction Z-score,[2]; [18],-0.221 ± 0.14
same,promoter activity interaction Z-score,[2]; [19],0.0691 ± 0.16
same,promoter activity interaction Z-score,[2]; [20],-0.195 ± 0.22
same,promoter activity interaction Z-score,[2]; [21],-0.122 ± 0.053
same,promoter activity interaction Z-score,[2]; [22],0.035 ± 0.11
same,promoter activity interaction Z-score,[2]; [23],-0.0494 ± 0.053
same,promoter activity interaction Z-score,[3]; [8],-0.185 ± 0.12
same,promoter activity interaction Z-score,[3]; [9],-0.107 ± 0.0057
same,promoter activity interaction Z-score,[3]; [10],-0.126 ± 0.1
same,promoter activity interaction Z-score,[3]; [11],-0.069 ± 0.047
same,promoter activity interaction Z-score,[3]; [12],-0.247 ± 0.14
same,promoter activity interaction Z-score,[3]; [13],-0.0395 ± 0.093
same,promoter activity interaction Z-score,[3]; [14],-0.135 ± 0.1
same,promoter activity interaction Z-score,[3]; [15],0.069 ± 0.064
same,promoter activity interaction Z-score,[3]; [16],-0.228 ± 0.13
same,promoter activity interaction Z-score,[3]; [17],0.0369 ± 0.038
same,promoter activity interaction Z-score,[3]; [18],-0.142 ± 0.026
same,promoter activity interaction Z-score,[3]; [19],0.21 ± 0.0048
same,promoter activity interaction Z-score,[3]; [20],-0.333 ± 0.01
same,promoter activity interaction Z-score,[3]; [21],-0.118 ± 0.043
same,promoter activity interaction Z-score,[3]; [22],-0.11 ± 0.08
same,promoter activity interaction Z-score,[3]; [23],-0.156 ± 0.19
same,promoter activity interaction Z-score,[4]; [8],0.195 ± 0.027
same,promoter activity interaction Z-score,[4]; [9],-0.0479 ± 0.074
same,promoter activity interaction Z-score,[4]; [10],-0.032 ± 0.25
same,promoter activity interaction Z-score,[4]; [11],0.447 ± 0.11
same,promoter activity interaction Z-score,[4]; [12],0.206 ± 0.52
same,promoter activity interaction Z-score,[4]; [13],0.589 ± 0.67
same,promoter activity interaction Z-score,[4]; [14],0.432 ± 0.096
same,promoter activity interaction Z-score,[4]; [15],0.381 ± 0.3
same,promoter activity interaction Z-score,[4]; [16],-0.392 ± 0.093
same,promoter activity interaction Z-score,[4]; [17],0.0358 ± 0.0037
same,promoter activity interaction Z-score,[4]; [18],0.00513 ± 0.15
same,promoter activity interaction Z-score,[4]; [19],0.64 ± 0.076
same,promoter activity interaction Z-score,[4]; [20],0.719 ± 0.27
same,promoter activity interaction Z-score,[4]; [21],1.16 ± 0.19
same,promoter activity interaction Z-score,[4]; [22],1.35 ± 0.66
same,promoter activity interaction Z-score,[4]; [23],1.7 ± 0.7
same,promoter activity interaction Z-score,[5]; [8],0.349 ± 0.073
same,promoter activity interaction Z-score,[5]; [9],-0.4 ± 0.07
same,promoter activity interaction Z-score,[5]; [10],0.363 ± 0.43
same,promoter activity interaction Z-score,[5]; [11],0.277 ± 0.35
same,promoter activity interaction Z-score,[5]; [12],0.428 ± 0.22
same,promoter activity interaction Z-score,[5]; [13],0.187 ± 0.37
same,promoter activity interaction Z-score,[5]; [14],0.468 ± 0.14
same,promoter activity interaction Z-score,[5]; [15],1.15 ± 0.22
same,promoter activity interaction Z-score,[5]; [16],0.165 ± 0.58
same,promoter activity interaction Z-score,[5]; [17],0.313 ± 0.31
same,promoter activity interaction Z-score,[5]; [18],0.501 ± 0.075
same,promoter activity interaction Z-score,[5]; [19],1.21 ± 0.031
same,promoter activity interaction Z-score,[5]; [20],-0.01 ± 0.15
same,promoter activity interaction Z-score,[5]; [21],-0.105 ± 0.66
same,promoter activity interaction Z-score,[5]; [22],0.319 ± 0.12
same,promoter activity interaction Z-score,[5]; [23],0.575 ± 0.42
same,promoter activity interaction Z-score,[6]; [8],-0.0325 ± 0.0094
same,promoter activity interaction Z-score,[6]; [9],-0.123 ± 0.17
same,promoter activity interaction Z-score,[6]; [10],-0.201 ± 0.0035
same,promoter activity interaction Z-score,[6]; [11],0.0709 ± 0.024
same,promoter activity interaction Z-score,[6]; [12],-0.167 ± 0.16
same,promoter activity interaction Z-score,[6]; [13],0.103 ± 0.074
same,promoter activity interaction Z-score,[6]; [14],-0.163 ± 0.14
same,promoter activity interaction Z-score,[6]; [15],0.0504 ± 0.19
same,promoter activity interaction Z-score,[6]; [16],-0.132 ± 0.13
same,promoter activity interaction Z-score,[6]; [17],-0.0824 ± 0.12
same,promoter activity interaction Z-score,[6]; [18],-0.0996 ± 0.047
same,promoter activity interaction Z-score,[6]; [19],0.084 ± 0.14
same,promoter activity interaction Z-score,[6]; [20],-0.201 ± 0.12
same,promoter activity interaction Z-score,[6]; [21],0.0156 ± 0.13
same,promoter activity interaction Z-score,[6]; [22],-0.136 ± 0.17
same,promoter activity interaction Z-score,[6]; [23],-0.126 ± 0.39
same,promoter activity interaction Z-score,[7]; [8],-0.848 ± 1
same,promoter activity interaction Z-score,[7]; [9],-0.0171 ± 0.012
same,promoter activity interaction Z-score,[7]; [10],0.219 ± 0.5
same,promoter activity interaction Z-score,[7]; [11],0.375 ± 0.55
same,promoter activity interaction Z-score,[7]; [12],-0.35 ± 0.54
same,promoter activity interaction Z-score,[7]; [13],-0.485 ± 0.89
same,promoter activity interaction Z-score,[7]; [14],-0.163 ± 0.37
same,promoter activity interaction Z-score,[7]; [15],0.352 ± 0.23
same,promoter activity interaction Z-score,[7]; [16],-0.309 ± 1
same,promoter activity interaction Z-score,[7]; [17],-0.171 ± 0.9
same,promoter activity interaction Z-score,[7]; [18],-0.0507 ± 1.1
same,promoter activity interaction Z-score,[7]; [19],0.284 ± 0.24
same,promoter activity interaction Z-score,[7]; [20],-0.124 ± 0.38
same,promoter activity interaction Z-score,[7]; [21],-0.297 ± 0.25
same,promoter activity interaction Z-score,[7]; [22],-0.675 ± 1.1
same,promoter activity interaction Z-score,[7]; [23],0.109 ± 0.61
